These results are taken from PubChem BioAssay.

Assay [1] is described as follows: rapamycin-like changes in RPL19A-GFP expression – cell-based, S. cerevisiae, multiplex flow cytometry, primary screen (AID 1862; in the data active means percent of DMSO control GFP below about 86%;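 further: lower values mimic rapamycin by blocking the RPL19A rise seen in DMSO cells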). As to conditions: S. cerevisiae RPL19A-GFP strain, flow cytometry fluorescence, 3 h; at 10 µM; stronger effect = lower value.
The nature of assay [2]: TOR pathway GLN3 branch reporter MEP2-GFP changes – S. cerevisiae, multiplex flow cytometry, primary screen (AID 1867;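 active means GFP response, as percent of the DMSO control, above the screen-wide mean plus 3 SD, about 139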;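 further: median GFP channel fluorescence of barcode-gated MEP2-GFP cells measured by flow cytometry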). As to conditions: S. cerevisiae MEP2-GFP strain, 3 h, at 10 µM, stronger effect = higher value. A general note: A flow cytometer gives signals particle by particle.
A short description of assay [3]: TOR pathway RTG branch CIT2 reporter changes – S. cerevisiae, GFP fusion, multiplex flow cytometry, primary screen (AID 1870;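 active means percent response above a set limit, the screen-wide mean plus 3 SD, cut at about 130% in these data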;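 further: barcoded CIT2-GFP strain pooled with four other GFP strains with rapamycin as positive control; median GFP fluorescence per well over plate mean of DMSO wells so 100% = DMSO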). Conditions: S. cerevisiae CIT2-GFP expression, 3 h, at 10 µM, stronger effect = higher value.
Assay [4] can be described thus: TOR pathway LAP4-GFP level changes – S. cerevisiae, multiplex flow cytometry, primary screen (AID 1873;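 active means GFP signal, as percent of the solvent control, above the screen mean plus 3 SD, about 149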). Conditions: S. cerevisiae LAP4-GFP expression, 3 h, at 10 µM, stronger effect = higher value.
Assay [5] is described as follows: yeast AGP1-GFP level changes, GLN3 branch – cell-based, multiplex flow cytometry, S. cerevisiae, primary screen (AID 1887;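 active means GFP signal above the screen-wide mean plus 3 SD, that is over about 124.5% of the solvent control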;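 further: AGP1-GFP fusion strain of S. cerevisiae within a five-strain barcoded multiplex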). Conditions: 3 h, at 10 µM, stronger effect = higher value.
Assay [6] can be described thus: reduced mouse 2C T cell binding to pMHC/ICAM-1 vesicles – MLPCN validation set, flow cytometry, LFA-1/ICAM-1 modulator project, pilot screen (AID 2523;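 active means response below a set limit, under 55% cells CD8-positive and vesicle-bound, and CD8 cells' 90th-percentile brightness under 279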;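 on vesicle binding response: mean PE anti-B7-1 fluorescence of CD8+ cells relative to row control; 100% = QL9-loaded vesicles with DMSO vehicle in the same plate row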). As to conditions: 2C mouse CD8+ T cells, at 7 µM, stronger effect = lower value; double positive events: measured here: CD8+/vesicle+ event percentage.
Assay [7] addresses Integrin beta-1 (Homo sapiens) + Integrin alpha-4 (Homo sapiens) (UniProt P13612+P05556). Put plainly: alpha4beta1 integrin LIBS antibody binding reduction – U937 cells, HUTS-21 mAb, flow cytometry, validation set, VLA-4 allosteric modulator project, pilot screen (AID 2674;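 active means inhibition above 50%, about 3 SD of the validation set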;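 further: antibody binding induced by the VLA-4 ligand LDV present at three times its Kd; 0% = LDV ligand with antibody and no compound and 100% = antibody without LDV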). As to conditions: HUTS-21 LIBS mAb binding, at 6.7 µM, stronger effect = higher value.
The nature of assay [8]: calorie-restriction mimetic ROS inhibitors, yeast – validation compound set, pilot screen (AID 2706;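 active means superoxide response below 65% of plate, a cut near 3 SD across the whole screen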;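 further: yeast exposed to compound for one week at 30 degrees C before staining; 100% = mean of all compound wells on the same plate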). Conditions: S. cerevisiae aging, superoxide DHE fluorescence; at 10 µM; stronger effect = lower value.
The target in assay [9] is Beta-adrenergic receptor kinase 1 (Homo sapiens) (UniProt P25098). Put plainly: GRK2 binders displacing RNA aptamer, biochemical, validation, human GRK2, bead flow cytometry (AID 488806;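 active means aptamer binding inhibition above 30%, about 3 SD of noise from non-fluorescent compounds; inactive means inhibition at or below 30%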). Conditions: bead-bound GRK2, FAM-aptamer displacement, at 10 µM, stronger effect = higher value.
The target in assay [10] is Beta-2 adrenergic receptor (Homo sapiens) (UniProt P07550). Put plainly: agonist-induced loss of surface beta2AR – cell-based, FAP fluorogen, flow cytometry, validation set, pilot screen (AID 504459;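 active means percent response above 42, roughly 3 SD of non-fluorescent test compounds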;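 further: agonist-driven loss of surface beta2AR via internalization measured by FAP dye flow cytometry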). As to conditions: Am2.2-beta2AR cells, at 10 µM, stronger effect = higher value.
Assay [11] deals with AP-2 complex subunit beta (Homo sapiens) (UniProt P63010). Put plainly: beta-arrestin/AP2 interaction blockers – biochemical, validation set, GST-AP2 beads, flow cytometry, pilot screen (AID 504541;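 active means inhibition above 54%, about 3 SD of non-fluorescent compounds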;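 further: AP2 carries R879A mutation and is captured from E. coli lysate; bead-bound FITC arrestin peptide fluorescence measuring arrestin peptide binding to AP2; 0% = DMSO wells and 100% = excess unlabeled arrestin peptide control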). As to conditions: FITC arrestin peptide, at 10 µM, stronger effect = higher value.
Assay [12] in a line: cytosolic pH regulators acting via V-ATPase – S. cerevisiae, pHLuorin, HTS validation (AID 504600; in the data active means response above about 15%;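 further: plate controls were DMSO for no effect and reference compound for full effect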). Conditions: V-ATPase proton transport, at 10 µM, stronger effect = higher value.
Assay [13] has as its system anti-desmoglein-3 scFv antibody binding to human DSG3. Put plainly: blockers of pathogenic pemphigus antibody–desmoglein-3 binding – biochemical, validation compound set, bead-based, flow cytometry, pilot screen (AID 588368;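 active means binding below the plate cutoff, the plate median minus 3 SD, with a reading above zero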;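 further: signal is the median channel fluorescence of bead-bound GFP antibody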). Conditions: Protein G beads, DSG3-Fc, scFv-GFP binding, at 10 µM, stronger effect = lower value.
Assay [14] deals with Botulinum neurotoxin type F light chain protease (Clostridium botulinum). Put plainly: Clostridium botulinum type F light chain protease inhibitors, microsphere substrate cleavage, validation (AID 588459). Conditions: multiplex microsphere protease substrate cleavage assay, flow cytometry; at 10 µM; stronger effect = higher value.
Assay [15] concerns the target Botulinum neurotoxin type A (Clostridium botulinum) (UniProt P0DPI0). Put plainly: BoNT/A light chain protease inhibitors, biochemical, multiplex microsphere flow cytometry, validation set (AID 588460). As to conditions: at 10 µM, stronger effect = higher value.
Assay [16] addresses Lethal factor (Bacillus anthracis) (UniProt P15917). Put plainly: Bacillus anthracis lethal factor inhibition, microsphere flow cytometry protease assay, validation at 10 µM (AID 588461). As to conditions: multiplex microsphere protease cleavage assay, stronger effect = higher value.
Assay [17] can be described thus: Nile Red efflux blockade in pump-expressing yeast – validation compound set, multiplex, phenotypic, pilot screen (AID 588506;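 active means efflux inhibition above 0.42, the validation set average plus 4 SD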;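 further: Nile Red retained in cells so higher fluorescence means more efflux inhibition; 0 = negative control wells and 1 = enniatin B 25 µM full block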). As to conditions: S. cerevisiae pump-expressing triplex, Nile Red efflux flow cytometry; at 10 µM; stronger effect = higher value.
Assay [18] addresses ATP-binding cassette sub-family B member 6 (Homo sapiens) (UniProt Q9NP58). Put plainly: blockers of ABCB6-driven porphyrin uptake – K562-ABCB6 cells, flow cytometry, validation set, pilot screen (AID 588550;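 active means inhibition above the screen-wide mean plus 3 SD, about 51%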;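 further: 0% = DMSO wells and 100% = benzethonium chloride 70 µM positive control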). Conditions: K562-ABCB6 porphyrin accumulation, 1 h, at 10 µM, stronger effect = higher value.
A short description of assay [19]: AML differentiation inducers, ER-HoxA9 marrow cells – cell-based, GFP/MAC1 double positive, flow cytometry, validation set, primary screen (AID 588685;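 active means differentiation response of at least 50%, scaled between solvent and reference control, from cells with both markers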;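 further: compound exposure lasts four days before antibody staining and flow analysis; 0% = DMSO wells and 100% = 5 µM fulvestrant positive control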). As to conditions: stronger effect = higher value.

Records with an inconclusive call do not appear. Calls of active or inactive are those of the source. Unless noted, how the calls were made is not given here.

As a reminder, the inhibition is the relative decrease from the control value, in per cent.

Sequence of AP-2 complex subunit beta (Homo sapiens) (P63010 whole entry, looked up, one chain of several): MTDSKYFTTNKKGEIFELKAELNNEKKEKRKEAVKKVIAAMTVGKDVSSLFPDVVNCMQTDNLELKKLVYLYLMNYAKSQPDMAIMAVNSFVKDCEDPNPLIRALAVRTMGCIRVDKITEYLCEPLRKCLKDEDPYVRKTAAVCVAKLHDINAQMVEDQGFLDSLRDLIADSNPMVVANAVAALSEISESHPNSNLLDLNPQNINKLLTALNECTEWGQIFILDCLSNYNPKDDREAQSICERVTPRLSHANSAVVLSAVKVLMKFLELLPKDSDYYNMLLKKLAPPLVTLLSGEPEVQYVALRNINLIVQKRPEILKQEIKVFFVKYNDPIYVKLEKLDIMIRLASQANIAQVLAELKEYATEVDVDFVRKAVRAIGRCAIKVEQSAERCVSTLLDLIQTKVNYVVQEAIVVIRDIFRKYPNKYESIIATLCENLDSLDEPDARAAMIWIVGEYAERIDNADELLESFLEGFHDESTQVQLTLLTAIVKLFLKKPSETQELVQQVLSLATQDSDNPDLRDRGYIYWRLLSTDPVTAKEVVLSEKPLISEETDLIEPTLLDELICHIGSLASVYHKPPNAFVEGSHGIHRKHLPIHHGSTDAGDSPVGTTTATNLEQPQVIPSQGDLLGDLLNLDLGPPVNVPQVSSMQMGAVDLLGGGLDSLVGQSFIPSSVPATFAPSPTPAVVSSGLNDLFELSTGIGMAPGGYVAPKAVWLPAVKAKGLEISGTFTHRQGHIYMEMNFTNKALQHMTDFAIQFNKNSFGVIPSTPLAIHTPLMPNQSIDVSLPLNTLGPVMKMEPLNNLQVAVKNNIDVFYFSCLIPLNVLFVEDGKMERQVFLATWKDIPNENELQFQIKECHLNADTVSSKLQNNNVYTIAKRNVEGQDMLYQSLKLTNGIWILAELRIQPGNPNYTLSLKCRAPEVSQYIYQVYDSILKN
Sequence of Botulinum neurotoxin type A (Clostridium botulinum) (P0DPI0 whole entry, looked up): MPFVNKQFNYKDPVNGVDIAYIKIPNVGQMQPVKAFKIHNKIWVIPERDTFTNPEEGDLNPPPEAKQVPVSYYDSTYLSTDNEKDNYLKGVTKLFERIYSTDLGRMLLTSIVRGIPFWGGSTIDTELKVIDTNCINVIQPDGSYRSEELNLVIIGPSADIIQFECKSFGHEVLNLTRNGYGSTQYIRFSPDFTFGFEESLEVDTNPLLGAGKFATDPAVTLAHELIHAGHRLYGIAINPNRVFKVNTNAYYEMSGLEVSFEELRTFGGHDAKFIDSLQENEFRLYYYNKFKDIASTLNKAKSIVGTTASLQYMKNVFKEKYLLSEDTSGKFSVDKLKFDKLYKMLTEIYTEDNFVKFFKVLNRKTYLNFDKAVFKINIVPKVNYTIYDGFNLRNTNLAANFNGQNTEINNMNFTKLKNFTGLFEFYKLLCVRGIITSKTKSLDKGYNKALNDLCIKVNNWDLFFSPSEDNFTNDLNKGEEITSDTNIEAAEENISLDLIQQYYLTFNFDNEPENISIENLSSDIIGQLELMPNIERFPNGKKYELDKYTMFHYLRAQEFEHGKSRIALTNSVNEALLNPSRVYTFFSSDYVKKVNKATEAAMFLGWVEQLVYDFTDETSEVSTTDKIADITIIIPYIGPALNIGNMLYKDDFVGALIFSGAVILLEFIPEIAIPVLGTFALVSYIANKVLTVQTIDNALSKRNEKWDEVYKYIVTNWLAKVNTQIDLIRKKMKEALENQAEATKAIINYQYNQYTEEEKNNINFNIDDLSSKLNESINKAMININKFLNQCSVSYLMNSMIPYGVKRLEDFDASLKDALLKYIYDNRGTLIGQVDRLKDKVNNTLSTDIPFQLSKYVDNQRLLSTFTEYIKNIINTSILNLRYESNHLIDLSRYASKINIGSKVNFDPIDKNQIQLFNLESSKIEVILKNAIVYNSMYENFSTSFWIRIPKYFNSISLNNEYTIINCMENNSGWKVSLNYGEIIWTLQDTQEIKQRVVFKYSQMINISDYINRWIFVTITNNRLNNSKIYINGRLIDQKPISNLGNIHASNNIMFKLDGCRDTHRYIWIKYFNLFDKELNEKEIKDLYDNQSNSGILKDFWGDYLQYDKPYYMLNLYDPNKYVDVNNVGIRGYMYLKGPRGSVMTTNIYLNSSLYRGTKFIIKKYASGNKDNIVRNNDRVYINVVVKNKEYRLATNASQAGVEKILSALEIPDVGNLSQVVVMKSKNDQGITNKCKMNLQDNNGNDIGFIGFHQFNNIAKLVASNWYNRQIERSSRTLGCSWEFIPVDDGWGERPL
Sequence of Integrin beta-1 (Homo sapiens) + Integrin alpha-4 (Homo sapiens) (P05556 whole entry, looked up): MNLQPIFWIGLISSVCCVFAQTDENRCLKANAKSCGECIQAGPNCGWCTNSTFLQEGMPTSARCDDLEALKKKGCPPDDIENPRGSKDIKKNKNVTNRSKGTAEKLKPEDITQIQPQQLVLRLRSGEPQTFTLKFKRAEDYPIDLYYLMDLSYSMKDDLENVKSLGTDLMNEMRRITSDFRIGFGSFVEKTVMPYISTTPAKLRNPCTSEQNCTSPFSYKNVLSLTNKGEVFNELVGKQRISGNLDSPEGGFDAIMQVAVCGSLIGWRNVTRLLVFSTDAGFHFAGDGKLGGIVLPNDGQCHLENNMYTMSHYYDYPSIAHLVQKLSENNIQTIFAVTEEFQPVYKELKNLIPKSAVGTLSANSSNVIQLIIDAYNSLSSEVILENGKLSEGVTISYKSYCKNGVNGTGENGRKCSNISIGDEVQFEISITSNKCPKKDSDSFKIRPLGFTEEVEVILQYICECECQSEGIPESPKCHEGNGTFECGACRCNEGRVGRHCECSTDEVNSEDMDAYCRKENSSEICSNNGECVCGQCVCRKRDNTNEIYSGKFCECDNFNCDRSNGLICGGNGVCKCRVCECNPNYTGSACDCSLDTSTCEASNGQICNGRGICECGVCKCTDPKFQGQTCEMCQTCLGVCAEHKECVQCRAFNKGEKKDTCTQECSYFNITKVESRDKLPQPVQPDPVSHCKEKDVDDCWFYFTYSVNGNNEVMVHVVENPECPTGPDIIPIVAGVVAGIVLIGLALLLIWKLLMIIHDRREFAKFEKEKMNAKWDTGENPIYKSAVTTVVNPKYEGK
Sequence of Integrin beta-1 (Homo sapiens) + Integrin alpha-4 (Homo sapiens) (P13612 whole entry, looked up): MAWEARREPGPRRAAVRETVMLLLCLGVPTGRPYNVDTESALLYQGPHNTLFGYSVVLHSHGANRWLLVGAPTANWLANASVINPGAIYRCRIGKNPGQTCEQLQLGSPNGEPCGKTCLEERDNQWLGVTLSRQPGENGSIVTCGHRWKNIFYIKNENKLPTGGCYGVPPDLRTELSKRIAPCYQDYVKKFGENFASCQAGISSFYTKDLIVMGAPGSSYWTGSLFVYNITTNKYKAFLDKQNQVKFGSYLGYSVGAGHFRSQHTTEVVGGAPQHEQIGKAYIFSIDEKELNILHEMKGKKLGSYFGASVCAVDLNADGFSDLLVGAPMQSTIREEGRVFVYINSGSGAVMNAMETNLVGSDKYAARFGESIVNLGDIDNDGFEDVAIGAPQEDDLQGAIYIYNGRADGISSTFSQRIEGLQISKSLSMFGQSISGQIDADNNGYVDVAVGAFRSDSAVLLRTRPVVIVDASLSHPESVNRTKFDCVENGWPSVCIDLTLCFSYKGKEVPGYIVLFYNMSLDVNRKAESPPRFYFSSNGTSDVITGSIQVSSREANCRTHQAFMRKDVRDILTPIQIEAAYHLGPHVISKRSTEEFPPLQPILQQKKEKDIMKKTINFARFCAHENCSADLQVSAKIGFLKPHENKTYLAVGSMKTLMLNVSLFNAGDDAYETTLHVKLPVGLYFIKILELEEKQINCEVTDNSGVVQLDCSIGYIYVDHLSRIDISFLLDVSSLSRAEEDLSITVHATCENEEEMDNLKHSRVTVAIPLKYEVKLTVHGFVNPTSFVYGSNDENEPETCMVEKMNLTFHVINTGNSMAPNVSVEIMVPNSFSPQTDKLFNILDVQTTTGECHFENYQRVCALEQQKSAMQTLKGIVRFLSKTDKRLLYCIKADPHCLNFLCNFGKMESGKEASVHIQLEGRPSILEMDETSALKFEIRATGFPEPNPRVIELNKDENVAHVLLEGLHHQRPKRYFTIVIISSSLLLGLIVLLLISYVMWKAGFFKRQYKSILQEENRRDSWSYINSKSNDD
Sequence of Beta-adrenergic receptor kinase 1 (Homo sapiens) (P25098 whole entry, looked up): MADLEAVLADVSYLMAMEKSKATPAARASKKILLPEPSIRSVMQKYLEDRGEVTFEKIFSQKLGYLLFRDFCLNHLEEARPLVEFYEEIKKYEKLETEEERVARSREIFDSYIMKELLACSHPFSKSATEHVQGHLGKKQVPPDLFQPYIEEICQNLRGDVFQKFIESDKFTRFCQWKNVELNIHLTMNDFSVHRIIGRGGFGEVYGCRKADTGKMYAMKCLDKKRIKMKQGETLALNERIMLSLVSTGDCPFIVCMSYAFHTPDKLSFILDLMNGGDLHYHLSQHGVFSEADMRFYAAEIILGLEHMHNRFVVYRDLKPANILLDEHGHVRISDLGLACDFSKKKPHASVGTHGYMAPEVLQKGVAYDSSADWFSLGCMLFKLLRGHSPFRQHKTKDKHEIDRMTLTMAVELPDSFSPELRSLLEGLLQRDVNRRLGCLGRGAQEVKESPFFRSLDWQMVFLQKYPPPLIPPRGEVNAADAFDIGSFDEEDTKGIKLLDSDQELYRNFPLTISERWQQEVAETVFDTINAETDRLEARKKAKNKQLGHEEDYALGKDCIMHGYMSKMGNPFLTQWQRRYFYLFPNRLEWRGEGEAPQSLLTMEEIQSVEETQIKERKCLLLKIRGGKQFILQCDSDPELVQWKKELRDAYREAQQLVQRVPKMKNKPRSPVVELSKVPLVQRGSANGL

As to `C[C@H]1CCCC(=O)CCC/C=C/c2cc(O)cc(O)c2C(=O)O1`, the percent of DMSO control GFP in assay [1] was 102% (inactive). The GFP response vs DMSO in assay [2] is 104% (inactive); in assay [4] it was 96.5% (inactive). The percent response of DMSO control in assay [3] was 96% (inactive). Besides, in assay [5], the GFP response, % of DMSO was 98.3% (inactive). The compound also had a double positive events in assay [6] of 57.4%. For the same compound, the vesicle binding response in assay [6] is 138% (inactive). Also, the inhibition was -0.31% (inactive) in [7]; -2.22% (inactive) in assay [11]; 5.6% (inactive) in [14]; 0.5% (inactive) in assay [15]; 0.4% (inactive) in [16]; 3% (inactive) in assay [18]. In [8], the superoxide response (% of plate) was 102% (inactive). Moreover, the aptamer binding inhibition in assay [9] is 3% (inactive). Also, the response in assay [10] is 2.24% (inactive); in [12], 0.54% (inactive). Also, the binding (% of control) in assay [13] is 99% (inactive). In addition, in assay [17], the efflux inhibition (fraction of control) was -0.09 (inactive). Moreover, the differentiation response in [19] is -5.68% (inactive).

As for `CC(C)CC12CN3CCN(CC(C3)C1O)C2` (stereo not given), the percent of DMSO control GFP in assay [1] is 89.8% (inactive). Moreover, the GFP response vs DMSO is 116% (inactive) in assay [2] and 89.7% (inactive) in assay [4]. Besides, the percent response of DMSO control in assay [3] is 111% (inactive). Moreover, the GFP response, % of DMSO in assay [5] is 105% (inactive). In assay [6], this compound yielded a double positive events of 65.4%. Also, the vesicle binding response in assay [6] is 153% (inactive). The inhibition in assay [7] was -2.27% (inactive); in assay [11], -0.1% (inactive); in assay [14] it was 3.6% (inactive); in [15] it was -0.7% (inactive); in [16], -4.5% (inactive); in assay [18], 13% (inactive). Also, in assay [8], the superoxide response (% of plate) is 91.5% (inactive). Further, the aptamer binding inhibition in assay [9] was -7% (inactive). Further, the response is 4.34% (inactive) in [10] and -1.9% (inactive) in assay [12]. The binding (% of control) in assay [13] was 110% (inactive). The efflux inhibition (fraction of control) in [17] was -0.28 (inactive). In addition, the differentiation response in assay [19] is 10.6% (inactive).

Take `C[N+]1(C)C2CCC1CC(OC(=O)C(CO)c1ccccc1)C2` (stereo not given): in assay [1], the percent of DMSO control GFP is 106% (inactive). The GFP response vs DMSO is 99.3% (inactive) in assay [2] and 88.1% (inactive) in assay [4]. The percent response of DMSO control in assay [3] was 112% (inactive). Besides, in assay [5], the GFP response, % of DMSO is 105% (inactive). The compound also gave a double positive events in assay [6] of 61.8%. In addition, the vesicle binding response in assay [6] is 233% (inactive). Moreover, the inhibition in assay [7] is -6.68% (inactive); in assay [11] it was 6.92% (inactive); in assay [14], -5.3% (inactive); in assay [15], -0.6% (inactive); in assay [16], 2.6% (inactive); in assay [18] it was -4% (inactive). The superoxide response (% of plate) in assay [8] is 105% (inactive). Moreover, the aptamer binding inhibition in assay [9] was 5% (inactive). The response in assay [10] is -0.63% (inactive); in assay [12], -1.74% (inactive). For the same compound, in [13], the binding (% of control) was 98% (inactive). In addition, the efflux inhibition (fraction of control) in [17] was 0.05 (inactive). Further, the differentiation response in [19] is -6.6% (inactive).

For the compound `Cc1cc(OCc2cc(C(=O)O)oc2C)c2c3c(c(=O)oc2c1)CCCC3`, in assay [1], the percent of DMSO control GFP was 104% (inactive). The results for the GFP response vs DMSO in [2] and in assay [4] were 97.2% (inactive) and 96.6% (inactive), respectively. Further, the percent response of DMSO control in assay [3] is 114% (inactive). The GFP response, % of DMSO in assay [5] was 101% (inactive). Besides, in assay [6], the double positive events came out at 66.4%. Moreover, in [6], the vesicle binding response was 282% (inactive). For the same compound, the inhibition in assay [7] was 7.85% (inactive); in assay [11], -4.24% (inactive); in [14], -2% (inactive); in [15] it was -0.5% (inactive); in assay [16], -8.8% (inactive); in [18], 6% (inactive). The superoxide response (% of plate) in assay [8] is 90.3% (inactive). Moreover, the aptamer binding inhibition in [9] was 4% (inactive). Besides, the response was -5.78% (inactive) in assay [10] and -0.71% (inactive) in assay [12]. Further, the binding (% of control) in assay [13] was 97.1% (inactive). Further, the efflux inhibition (fraction of control) in [17] was -0.01 (inactive). Further, the differentiation response in [19] is 6.11% (inactive).

Turning to `CN1CCN(C(=O)OC2c3nccnc3C(=O)N2c2ccc(Cl)cn2)CC1` (stereo not given), in assay [1], the percent of DMSO control GFP is 99.9% (inactive). For the same compound, the GFP response vs DMSO in [2] was 112% (inactive); in assay [4], 117% (inactive). For the same compound, the percent response of DMSO control in [3] is 92.9% (inactive). Moreover, the GFP response, % of DMSO in assay [5] was 106% (inactive). This compound yielded a double positive events in assay [6] of 58.9%. Besides, in assay [6], the vesicle binding response was 6590% (inactive). In addition, the inhibition in assay [7] is 9.13% (inactive); in assay [11], 0.51% (inactive); in assay [14], 4.3% (inactive); in assay [15], -0.8% (inactive); in assay [16], 1.7% (inactive); in assay [18] it was 5% (inactive). The superoxide response (% of plate) in assay [8] was 111% (inactive). Also, the aptamer binding inhibition in assay [9] is 2% (inactive). Also, the response was -5.78% (inactive) in assay [10] and -1.22% (inactive) in assay [12]. The binding (% of control) in assay [13] is 100% (inactive). Moreover, the efflux inhibition (fraction of control) in assay [17] was -0.03 (inactive). For the same compound, the differentiation response in assay [19] was -13.6% (inactive).
